# BRCA1 expr up: BRCA1 expression activation; Potency, µM (highest dose often 46.1 µM), for inactives: at the highest dose activation, usual class: activators; 1.1% of 380,000 active; AID 624202; MCF7-BRCA1-FFLuc reporter, luminescence, 48 h; response scale: scaled: vehicle 0%, 10 µM genistein 100%; further: potency means the concentration at half of the fitted maximal effect; nearly all actives have a fitted effect of over 80% in size
#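 Luminescence from a BRCA1-driven firefly luciferase in MCF7 cells was the read-out, taken 15 min after substrate addition following 48 h compound exposure at 37 °C. Data were normalized to a 10 microM genistein control and DMSO vehicle.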
# PTHR1 ag: activates the human parathyroid hormone receptor PTHR1; Q03431; HEK293 GP2 PTHR1 cells, GloSensor cAMP luminescence, 1 h; Potency, µM (titrated, usually from 115 µM), for the others: top-dose activation, actives largely listed as activators; 0.075% of 410,000 active; AID 743266; further: potency means the concentration at half of the fitted maximal effect; nearly all actives have a fitted effect of over 55% in size
# Target sequence (Q03431 whole entry, looked up): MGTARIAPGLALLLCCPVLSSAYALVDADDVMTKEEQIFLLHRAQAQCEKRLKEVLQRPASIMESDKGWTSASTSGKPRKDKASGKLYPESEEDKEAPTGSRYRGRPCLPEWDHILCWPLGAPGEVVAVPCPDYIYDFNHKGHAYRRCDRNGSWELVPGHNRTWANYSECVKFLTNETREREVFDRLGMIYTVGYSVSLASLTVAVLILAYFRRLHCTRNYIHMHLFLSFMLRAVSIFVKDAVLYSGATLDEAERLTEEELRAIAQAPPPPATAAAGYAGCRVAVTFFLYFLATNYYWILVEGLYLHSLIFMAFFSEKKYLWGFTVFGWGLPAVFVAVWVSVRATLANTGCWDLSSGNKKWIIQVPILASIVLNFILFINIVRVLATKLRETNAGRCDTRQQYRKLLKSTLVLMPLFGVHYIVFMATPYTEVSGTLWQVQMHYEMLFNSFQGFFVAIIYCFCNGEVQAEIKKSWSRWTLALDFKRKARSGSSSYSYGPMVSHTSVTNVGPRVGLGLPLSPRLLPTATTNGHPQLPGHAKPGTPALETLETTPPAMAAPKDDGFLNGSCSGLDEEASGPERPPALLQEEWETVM
#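 HEK-293-derived GP2 cells expressing PTHR1 and a GloSensor cAMP reporter, 3,000/well, plated overnight, given luciferin plus IBMX (each 0.5 mM as added) for 1 h at 37 °C, then compound for 1 h at 37 °C. Luminescence was read after 15 min at room temperature.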
# B2AR arrestin: recruits beta-arrestin to the human beta2-adrenergic receptor | P07550 | beta-arrestin recruitment to beta2AR, cell-based reporter | Potency, µM (highest dose often 46.1 µM), inactives show top-dose activation, usual class: activators | 0.02% of 330,000 active | AID 492947;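 further: potency means the concentration at half of the fitted maximal effect; 0% = DMSO controls and full agonism = EC100 isoproterenol or metaproterenol; nearly all actives have a fitted effect of over 65% in size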
# RGS4 inhibitor: human RGS4 inhibition | P49798 | Transcreener GDP fluorescence polarization, RGS4-accelerated GTP hydrolysis | Potency, µM (top dose mostly 114 µM), inactives show at the top dose activity change, negative = inhibition, actives largely listed as inhibitors | 0.039% of 390,000 active; further: potency means the concentration at half of the fitted maximal effect; on the % scale 0 is the no-effect control and ±100 the full control effect; nearly all actives have a fitted effect of over 75% in size
#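 MLSMR compounds (23 nl, pin-transferred) preincubated 10 min at room temperature with a 500nM (2x) first reagent, then RGS4 at 900nM (2x) plus Transcreener GDP mix added; fluorescence polarization (620/688 nm) read before and after 90 min at 30 °C.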
# D3 ag: agonists of human D3 dopamine receptor | 0.58% of 410,000 active | D3R DiscoveRx beta-arrestin cells, luminescence, 90 min | max activation, % | AID 652048; in the data active means max activation above about 30%; further: 0% is about no effect
#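 Cells at 1500/well, incubated overnight, then treated with pinned compounds (dopamine as control) for 90 min at 37 degrees C. DiscoveRx reagent added for 30 - 60 minutes at room temperature; luminescence read.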
# D3 antag: D3 dopamine receptor (human) antagonism; P35462; max response, negative = inhibition, %; D3R cells, DiscoveRx beta-arrestin luminescence, antagonist mode; stronger effect = lower value; 2.5% of 360,000 active; in the data active means max response below about -50%; inconclusive means no clear call, values can overlap the other calls; further: on the % scale 0 is the no-effect control and ±100 the full control effect
#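 Cells expressing the human receptor were seeded at 1500 cells/well, incubated overnight at 37 degrees C in 5% CO2, then exposed to library compounds with dopamine controls for 90 minutes at 37 degrees C before luminescent detection.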
# The depositor's hits bear a star; i = inactive; ? = inconclusive; / = no result given; [ ] = dose if it differs, or a comment. Compounds with a hit are over-represented: about 3.7% of the library has one in this group of screens. Unless noted, the call rests on the fitted dose curve; in most records, active means well fitted curve in the direction sought with a large enough effect; inconclusive means small, poorly fitted or top-dose-only effect, or another doubt; inactive means no such curve, though single readings can be large; an effect the other way counts as inactive or inconclusive.
SMILES,BRCA1 expr up,PTHR1 ag,B2AR arrestin,RGS4 inhibitor,D3 ag,D3 antag
Cc1noc(Cn2c(=O)c3ccccc3n(CC(=O)Nc3ccc(Cl)cc3)c2=O)n1,/,-2%,/,-8%,-4,/
CCN(CC(=O)Nc1ccc(NC(C)=O)cc1)C(=O)c1cccc(N2C(=O)c3ccccc3C2=O)c1,-2%,-8%,/,13%,4,-7
CC(C)NC(=O)CSc1nc(-c2ccccc2)cs1,10µM*,-28%,0%,-10%,1,-2
CC(C)Cn1cc(C(=O)NCCCN2CCCC2=O)c2c3ccccc3n(C)c2c1=O,-19%,-12%[57.5 µM],0%,25%,-15,7
CCSc1nnc(NC(=O)C(NC(=O)c2ccc(Cl)cc2)C(C)C)s1 (stereo unspecified),-6%,-12%,1%,-3%,-33,-61*
CCCCn1c(N)c(N(CC(C)C)C(=O)CSCc2c(C)noc2C)c(=O)[nH]c1=O,-15%,i,-2%,-4%,-8,4
Clc1cc(Br)ccc1OCCOCCN1CCCC1,-15%,-21%,-1%,10%,-18,-81*
CCN(CC)CC#CCC(C)(c1ccccc1)c1ccccc1,1%,i,-3%,2%,-54,-55*
O=C(CSc1ncnc2c1oc1ccccc12)OCc1ccccc1,-10%,i,0%,5%,30*,11
CCOC(=O)C1CCN(C(=O)c2ccc(N(C)S(=O)(=O)c3ccc(OC)cc3)cc2)CC1,0%,i,0%,-3%,1,6
Cc1ccc(SCC(Cc2ccccc2)N2CCN(CC(C)C)CCC2=O)cc1 (stereo unspecified),/,/,/,15%,/,/
COc1ccc(NC(=O)/C(Cl)=C(/Cl)S(=O)Cc2ccc(Cl)cc2)cn1 (stereo unspecified),-96%,-41%,0%,?,-33,-116*
Cc1cccc(C(=O)OCC(=O)NC(=O)NC2CCCCC2)c1,-5%,-1%,/,/,3,-117*
CSc1sccc1/C=N/O,-8%,i,0%,1%,14,-55*
c1ccc2c(c1)nc1n2CCN1CCN1CCCC1,-12%,i,-1%,19%,-36,-112*
O=[N+]([O-])c1ccccc1OCCNCc1ccccc1,64%,i,0%,-6%,25,-86*
CCCc1cc(=O)[nH]c(Nc2cc(Cl)ccc2OC)n1,/,-23%,/,13%,-30,/
Cc1ccc(N(CC(O)CN2CCCCC2)S(=O)(=O)c2ccccc2[N+](=O)[O-])cc1 (stereo unspecified),-36%,-6%,-1%,8%,-17,-51*
C=CCNCCOc1ccc(C)cc1[N+](=O)[O-],26%,-28%,0%,5%,-13,-72*
Fc1ccccc1CSCc1nc2ccccc2[nH]1,5.6µM*,-23%,0%,-2%,-5,2
CC/C(=N\Nc1ccccc1[N+](=O)[O-])c1ccc(O)cc1,89%,-15%,0%,0%,-12,-57*
CCOC(=O)c1ccc(NC(=S)NCc2ccco2)cc1,79%,-9%,0%,-11%,-8,-30
CCc1ccccc1N(C)C(=O)Cn1cnc2sc(C)c(S(=O)(=O)N3CCC(C)CC3)c2c1=O,/,1%,/,3%,-6,/
CC#CCOC(=O)C1=CCCN(C)C1,/,/,/,i,/,/
Cc1csc(NC(=O)Cc2ccc(Cl)cc2)n1,?,i,/,4%,-3,-5
SMILES,BRCA1 expr up,PTHR1 ag,B2AR arrestin,RGS4 inhibitor,D3 ag,D3 antag
CCOC(=O)CSc1nnc(NCC(=O)OC)c(=O)[nH]1,2%,i,0%,?,-14,-56*
CCCOc1ccc(F)cc1-c1cc(C(=O)NCc2cccc(Cl)c2)[nH]n1,-43%,-6%,/,/,-8,-6
O=C(CSc1nc(=O)n(CCN2CCOCC2)c2c1CCC2)Nc1ccc(F)cc1F,/,-11%,/,-11%,-2,/
CCC(CC)C(=O)Nc1c(C(=O)N2CCN(c3ccccc3F)CC2)oc2ccccc12,/,-17%,/,12%,-1,/
CN(C)c1ccc(N=Nc2nc3ccccc3n2C)cc1,-58%,-39%,0%,4%,-20,-74*
CC1CN(C(=O)CCC(=O)NCCCN2CCN(Cc3ccccc3)CC2)c2cc(Cl)ccc2O1 (stereo unspecified),-2%,i,-1%,2%,-2,-90*
COc1cc2[nH]c(=S)nc(NCCCOC(C)C)c2cc1OC,-14%,-18%,0%,-17%,-2,-78*
CN1CCN(C(=O)c2cc3nc(-c4ccc(F)cc4)cc(C(F)(F)F)n3n2)CC1,-55%,-28%,0%,12%,1,-52*
Cc1ccc(C)c(NC(=O)Cn2c(=O)n(Cc3cccs3)c(=O)c3cccnc32)c1,-7%,15%,/,-11%,-4,/
CSCCC(NC(=O)c1ccccc1)C(=O)NC1CC1 (stereo unspecified),4%,i,-1%,13%,34*,10
CN(C(=O)CSc1nc2ccccc2n1C)C1CCS(=O)(=O)C1 (stereo unspecified),6%,i,0%,3%,1,0
COc1ccc(/C=C/C(=O)NCC(=O)N/N=C/c2cc(Br)ccc2OC)cc1,-36%,i,0%,-21%,-40,-58*
c1ccc2oc(NC3=NCN(C4CCCCC4)CN3)nc2c1,2.8µM*,i,-1%,7%,5,7
CCOc1ccc(NC(=O)CN(c2ccc(OC)cc2)S(C)(=O)=O)cc1,11µM*,-22%,-1%,15%,0,-9
Cc1cccc(C(=O)OCC(=O)NC2CCCCCCC2)c1,1%,-90%,0%,26%,5,?
COc1nc2ccccc2cc1-c1noc(-c2cccnc2)n1,/,/,0%,/,/,/
COc1ccc(-n2nc(C(=O)NCC(=O)N3CCC(C)CC3)c3ccccc3c2=O)c(OC)c1,?,-79%,0%,5%,14,-4
O=c1[nH]c(CN2CCN(S(=O)(=O)/C=C/c3ccccc3)CC2)nc2ccccc12,-7%,i,0%,19%,4,-13

# Assay outcomes: PubChem, National Center for Advancing Translational Sciences (NCATS)
